Reference: the supplement of paper PMC10646978
± gives the standard deviation.

Experiments:
Conditions in all cases: modulator concentration 10 µM
[1] = tested on: RAW-Dual (murine macrophage reporter line); assay: NF-kB reporter (SEAP) activity fold change vs agonist alone; higher = enhanced NF-kB activity
Summary of the method: (§1)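 RAW-Dual murine macrophage reporter cells were seeded at 50 000 per well in 384-well plates and pre-incubated 1 hour at 37 °C with compound pin-transferred to 10 μM final. After 1 hour, a PRR agonist was added and cells incubated overnight. Supernatant NF-κB (SEAP, QUANTI-Blue, 620 nm absorbance) and IRF (Lucia luciferase, QUANTI-Luc, luminescence) signals were divided by the mean agonist-only control on the same plate to give fold change. Two replicate plates were averaged, with errors by propagation.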

[2] = tested on: RAW-Dual (murine macrophage reporter line); assay: IRF reporter (Lucia luciferase) activity fold change vs agonist alone; higher = enhanced IRF activity
Summary of the method: as §1

[3] = tested on: RAW-Dual (murine macrophage reporter line); assay: viability score (confluency relative to resting cells, overnight) (fraction); higher = more viable, active = viable (0.7 or more)
Summary of the method: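 RAW-Dual macrophages in 384-well plates were incubated overnight with compound, final concentration 10 μM. Confluency images from IncuCyte were processed in IncuCyte software into two masks covering all imaged wells. The viability score is each well's confluency relative to resting cells, and a compound met the cutoff when both masks exceeded 70% of resting cells.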

[4] = agonist: CpG ODN 1826 0.5 ug/mL

Row | Structure (SMILES) | NF-kB reporter [1, 4] | NF-kB reporter ([1]; agonist: LPS 0.1 ug/mL) | NF-kB reporter ([1]; agonist: MPLA […]) | IRF reporter ([2]; agonist: 3'3'-cGAMP 10 ug/mL) | IRF reporter ([2]; agonist: LPS 0.1 ug/mL) | IRF reporter ([2]; agonist: MPLA […]) | viability score [3]
1 | CCOC(=O)Nc1ccc(NCc2ccc(F)cc2)cc1N | 0.882 ± 0.039 | 1.09 ± 0.086 | 0.936 ± 0.051 | 0.893 ± 0.044 | 1.2 ± 0.33 | 1.33 ± 0.51 | 1.01 (active)
2 | O=C(O)c1nn(Cc2ccc(Cl)cc2Cl)c2ccccc12 | 0.833 ± 0.12 | 0.959 ± 0.14 | 0.943 ± 0.055 | 0.926 ± 0.033 | 1.04 ± 0.25 | 1.06 ± 0.18 | 1 (active)
3 | CN1C(=O)NC(=O)C(=Cc2ccc([N+](=O)[O-])s2)C1=O | 1.12 ± 0.12 | 1.08 ± 0.07 | 1.05 ± 0.036 | 0.895 ± 0.098 | 0.925 ± 0.12 | 0.914 ± 0.19 | 1 (active)
4 | COc1cc(C2c3cc4c(c(O)c3CC3COC(=O)C32)OCO4)cc(OC)c1OC (stereo unspecified) | 2.38 ± 0.14 | 1.31 ± 0.086 | 2.08 ± 0.14 | 0.0984 ± 0.0043 | 1.75 ± 0.2 | 1.92 ± 0.17 | 0.735 (active)
5 | CC(=O)Oc1ccc(C=Cc2cc(OC(C)=O)cc(OC(C)=O)c2)cc1 | 1.12 ± 0.069 | 1.15 ± 0.073 | 1.12 ± 0.092 | 0.87 ± 0.029 | 0.953 ± 0.088 | 0.896 ± 0.093 | 1 (active)
6 | Cc1c(NC=C2C(=O)NC(=O)NC2=O)c(=O)n(-c2ccccc2)n1C | 0.967 ± 0.077 | 1.08 ± 0.074 | 0.957 ± 0.06 | 1.01 ± 0.029 | 1.45 ± 0.2 | 1.08 ± 0.069 | 1.02 (active)
7 | Cc1c(NN=C2C(=O)NC(=O)NC2=O)c(=O)n(-c2ccccc2)n1C | 1.02 ± 0.1 | 1.03 ± 0.086 | 0.958 ± 0.042 | 0.951 ± 0.13 | 1.08 ± 0.096 | 0.932 ± 0.14 | 0.999 (active)
8 | Br.CN1C2CC(OC(=O)C(CO)c3ccccc3)CC1C1OC12 (stereo unspecified) | 1.32 ± 0.32 | 0.999 ± 0.051 | 1.01 ± 0.074 | 1 ± 0.034 | 1.19 ± 0.13 | 1.19 ± 0.13 | 0.985 (active)
9 | O=[N+]([O-])c1ccc(NCCc2ccccc2)c2ncccc12 | 0.971 ± 0.17 | 1.04 ± 0.086 | 1.6 ± 0.64 | 0.926 ± 0.032 | 1.25 ± 0.21 | 1.31 ± 0.2 | 0.997 (active)
10 | COc1ccc(C(CN(C)C)C2(O)CCCCC2)cc1 (stereo unspecified) [Prestw-1170] | 0.741 ± 0.12 | 1.17 ± 0.14 | 0.956 ± 0.074 | 0.916 ± 0.031 | 1.11 ± 0.22 | 1.37 ± 0.23 | 0.981 (active)
11 | c1cc2c(cc1C1OCC3C(c4ccc5c(c4)OCO5)OCC13)OCO2 (stereo unspecified) | 0.745 ± 0.22 | 1.16 ± 0.058 | 1.1 ± 0.082 | 0.841 ± 0.041 | 1.22 ± 0.17 | 1.24 ± 0.12 | 1 (active)
12 | Nc1ccncc1 | 1 ± 0.24 | 1.03 ± 0.078 | 0.879 ± 0.056 | 0.514 ± 0.022 | 0.929 ± 0.11 | 0.976 ± 0.25 | 0.858 (active)
13 | CN(C)CCC(=O)c1ccccc1 | 0.736 ± 0.06 | 0.28 ± 0.032 | 0.33 ± 0.018 | 0.155 ± 0.054 | 0.134 ± 0.0059 | 0.09 ± 0.0096 | 0.463 (inactive)
14 | O=C1NC(=O)N(c2ccccc2F)C(=O)C1=Cc1cc(Cl)ccc1OCc1ccc([N+](=O)[O-])cc1 | 0.892 ± 0.071 | 1.05 ± 0.078 | 0.744 ± 0.045 | 0.741 ± 0.018 | 0.972 ± 0.087 | 0.855 ± 0.16 | 1.01 (active)
15 | O=Cc1cn(Cc2cccc3ccccc23)c2ccccc12 | 0.959 ± 0.16 | 1.01 ± 0.11 | 1.16 ± 0.12 | 1.09 ± 0.03 | 1.25 ± 0.28 | 1.23 ± 0.25 | 0.989 (active)
16 | COc1cc(C2c3cc4c(cc3C(O)C3COC(=O)C23)OCO4)cc(OC)c1OC (stereo unspecified) | 1.37 ± 0.41 | 0.807 ± 0.077 | 1.08 ± 0.1 | 0.688 ± 0.021 | 1.19 ± 0.17 | 1.51 ± 0.22 | 0.967 (active)
17 | COc1ccc(CCNCc2ccc3ccccc3c2)cc1OC | 0.42 ± 0.095 | 0.762 ± 0.058 | 0.849 ± 0.08 | 0.893 ± 0.045 | 1.17 ± 0.12 | 1.24 ± 0.14 | 0.984 (active)
18 | NC(=O)CN1CC(O)CC1=O (stereo unspecified) | 1.04 ± 0.079 | 1.04 ± 0.051 | 1 ± 0.03 | 0.961 ± 0.081 | 1.02 ± 0.082 | 0.954 ± 0.097 | 0.996 (active)
19 | CC(=O)OC1CN2CCC1CC2.Cl (stereo unspecified) | 0.984 ± 0.35 | 0.984 ± 0.12 | 0.971 ± 0.061 | 0.914 ± 0.052 | 0.869 ± 0.15 | 0.862 ± 0.081 | 1 (active)
20 | COc1ccc(CN2CCNCC2)c(OC)c1OC.Cl.Cl | 1.26 ± 0.18 | 1.06 ± 0.16 | 1.45 ± 0.53 | 0.921 ± 0.042 | 1.29 ± 0.28 | 1.27 ± 0.13 | 0.989 (active)
21 | C=C1C[C@@H]2[C@H](CC[C@]3(C)C(=O)CC[C@@H]23)[C@@]2(C)C=CC(=O)C=C12 | 0.843 ± 0.064 | 0.79 ± 0.091 | 0.984 ± 0.033 | 0.789 ± 0.051 | 0.911 ± 0.095 | 0.908 ± 0.16 | 0.987 (active)
22 | OCC(O)Cc1ccc2c(c1)OCO2 (stereo unspecified) | 1.02 ± 0.096 | 0.831 ± 0.062 | 0.906 ± 0.093 | 0.988 ± 0.031 | 1.37 ± 0.19 | 1.53 ± 0.25 | 0.994 (active)
23 | Cc1ccc(-c2nn(-c3ccccc3)cc2C=C2C(=O)NC(=O)NC2=O)o1 | 1 ± 0.094 | 1.07 ± 0.066 | 1 ± 0.08 | 1.01 ± 0.037 | 1.42 ± 0.23 | 1.16 ± 0.072 | 1.01 (active)
24 | CCC1(c2ccc(N)cc2)CCC(=O)NC1=O (stereo unspecified) | 1.22 ± 0.091 | 1.04 ± 0.052 | 1.06 ± 0.089 | 1.12 ± 0.26 | 0.913 ± 0.077 | 0.939 ± 0.083 | 0.996 (active)
25 | Cc1cc(N2CCNCC2)c2ccccc2n1 | 0.0643 ± 0.01 | 0.789 ± 0.062 | 0.899 ± 0.092 | 0.561 ± 0.045 | 1.15 ± 0.31 | 1.15 ± 0.16 | 0.994 (active)
26 | O=c1cc(CCl)occ1O | 1.18 ± 0.09 | 0.9 ± 0.09 | 1.13 ± 0.04 | 0.948 ± 0.13 | 0.876 ± 0.11 | 0.806 ± 0.26 | 0.999 (active)
27 | COc1ccc(CCNCc2cccc3ccccc23)cc1OC | 0.222 ± 0.016 | 0.82 ± 0.059 | 0.867 ± 0.058 | 0.872 ± 0.047 | 1.32 ± 0.093 | 1.44 ± 0.14 | 0.947 (active)
28 | CC1=C(O)C(=O)C=C2C1=CC=C1C2(C)CCC2(C)C3CC(C)(C(=O)O)CCC3(C)CCC12C (stereo unspecified) | 0.062 ± 0.0049 | 0.048 ± 0.0035 | 0.0885 ± 0.0089 | 0.0157 ± 0.0014 | 0.116 ± 0.081 | 0.071 ± 0.039 | 0.381 (inactive)
